# Results: PubChem BioAssay (NCI)
# The panel holds about 79,000 compounds, 15% with a hit somewhere; the sample as a whole holds those more often. A number with no mark means an inactive call. Calls of active or inactive are those of the source. No stated cut-off is given here; in the data, active means growth inhibition above about 70%; inactive means the rest.
# What was measured:
# [1] = NCI Yeast Anticancer Drug Screen. Data for the rad52 strain (AID 147);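 further: 0% = growth of vehicle-treated control cultures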; conditions: S. cerevisiae rad52 mutant growth inhibition, stronger effect = higher value
# How it was run: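 Vehicle-treated cultures served as the reference for growth inhibition of compound-exposed yeast bearing a DNA repair mutation.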
# [2] = NCI Yeast Anticancer Drug Screen. Data for the wt1 strain (AID 149);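 further: 0% = growth of vehicle-treated wt1 cultures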; conditions: S. cerevisiae wt1 strain (SPY 50644) growth inhibition, stronger effect = higher value
# How it was run: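 Vehicle-normalised growth inhibition; strain wt1; compound exposure.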
# [3] = NCI Yeast Anticancer Drug Screen. Data for the rad50EPP+ strain (AID 151);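 further: 0% = growth of vehicle-treated control cultures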; conditions: S. cerevisiae rad50 mutant strain, stronger effect = higher value
# How it was run: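 In this screen, rad50EPP+ yeast were exposed to compounds. Growth inhibition was scored against vehicle-treated controls.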
# [4] = NCI Yeast Anticancer Drug Screen. Data for the mgt1 strain (AID 153); conditions: S. cerevisiae mgt1 mutant growth inhibition, stronger effect = higher value
# How it was run: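 mgt1 strain exposed; growth vs vehicle control recorded as inhibition.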
# [5] = NCI Yeast Anticancer Drug Screen. Data for the rad50 strain (AID 155);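 further: 0% = growth of vehicle-only cultures of the same strain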; conditions: S. cerevisiae rad50 strain growth inhibition, stronger effect = higher value
# How it was run: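 A DNA repair-deficient yeast mutant serves as the test organism; compound-induced growth inhibition is calculated against vehicle-treated cells.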
# [6] = NCI Yeast Anticancer Drug Screen. Data for the mec2-1 strain (AID 157); conditions: S. cerevisiae mec2-1 strain, stronger effect = higher value
# How it was run: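 Vehicle-treated cultures served as reference for growth inhibition of compound-exposed mec2-1 yeast.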
# [7] = NCI Yeast Anticancer Drug Screen. Data for the rad14 strain (AID 159);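 further: 0% = growth of vehicle-treated control cultures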; conditions: S. cerevisiae rad14 strain growth inhibition, stronger effect = higher value
# How it was run: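 Vehicle-treated cultures served as the baseline for growth inhibition of a DNA repair-mutant yeast strain exposed to each compound.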
# [8] = NCI Yeast Anticancer Drug Screen. Data for the sgs1 mgt1 strain (AID 161);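 further: 0% = growth of cultures given vehicle only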; conditions: S. cerevisiae sgs1 mgt1 strain, stronger effect = higher value
# How it was run: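 Mutant yeast exposed to compound; growth scored against vehicle-only wells.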
# [9] = NCI Yeast Anticancer Drug Screen. Data for the CLN2oe strain (AID 163);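 further: 0% = growth of vehicle-only control cultures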; conditions: S. cerevisiae CLN2oe strain, stronger effect = higher value
# How it was run: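 Inhibition relative to vehicle-treated yeast is reported. Cells: strain with genetic alteration in cell-cycle control, grown with compound.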
# [10] = NCI Yeast Anticancer Drug Screen. Data for the cln2 rad14 strain (AID 165);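 further: 0% = growth equal to vehicle treated cultures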; conditions: S. cerevisiae cln2 rad14 strain, stronger effect = higher value
# How it was run: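 Each compound was tested on cln2 rad14 yeast. Inhibition of growth was calculated against vehicle-exposed controls.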
# [11] = NCI Yeast Anticancer Drug Screen. Data for the bub3 strain (AID 167); conditions: S. cerevisiae bub3 mutant strain, stronger effect = higher value
# How it was run: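 Inhibition values come from growth of compound-treated mutant yeast normalised to vehicle-treated controls.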
# [12] = NCI Yeast Anticancer Drug Screen. Data for the wt2 strain (AID 169);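 further: 0% = growth of vehicle-treated yeast cultures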; conditions: S. cerevisiae wt2 strain growth inhibition, stronger effect = higher value
# How it was run: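 Inhibition of yeast growth was determined after compound treatment, normalised to controls receiving only vehicle.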
# [13] = NCI Yeast Anticancer Drug Screen. Data for the mlh1 strain (AID 171);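 further: 0% = growth of vehicle-treated control cultures of the same strain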; conditions: S. cerevisiae mlh1 strain growth inhibition, stronger effect = higher value
# How it was run: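 Vehicle-normalised growth inhibition of a repair- or checkpoint-altered yeast strain following compound treatment.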
# [14] = NCI Yeast Anticancer Drug Screen. Data for the sgs1 strain (AID 173);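 further: 0% = growth of vehicle-only control cultures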; conditions: S. cerevisiae sgs1 mutant, stronger effect = higher value
# How it was run: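 Screen format: yeast with repair or checkpoint alterations, compound exposure, growth read relative to vehicle.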
# [15] = NCI Yeast Anticancer Drug Screen. Data for the mlh1 rad18 strain (AID 175); conditions: S. cerevisiae mlh1 rad18 strain growth inhibition, stronger effect = higher value
# How it was run: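 Vehicle-treated cultures served as the reference for growth inhibition in a yeast strain carrying DNA damage repair alterations exposed to each compound.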
# [16] = NCI Yeast Anticancer Drug Screen. Data for the rad18 strain (AID 177); conditions: S. cerevisiae rad18 mutant growth inhibition, stronger effect = higher value
# How it was run: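 Test articles were incubated with altered yeast defective in DNA damage repair. Results are given as inhibition of growth versus vehicle.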
# [17] = at 5.0 µM (retest, dose inferred, filed as 0.5)
# [18] = at 50.0 µM (retest, dose inferred, filed as 5.0)
compound,measurement,setting,value
O=C1N=C2SC=C(NC(=S)Nc3ccccc3)N2NC12c1ccccc1-c1ccccc12,growth inhibition,[1]; at 1.2 µM,11%
same,growth inhibition,[1]; at 3.7 µM,12%
same,growth inhibition,[1]; at 11.0 µM,19%
same,growth inhibition,[1]; at 33.0 µM,46%
same,growth inhibition,[1]; at 100.0 µM,73% (active)
same,growth inhibition,[2]; at 1.2 µM,3%
same,growth inhibition,[2]; at 3.7 µM,3%
same,growth inhibition,[2]; at 11.0 µM,7%
same,growth inhibition,[2]; at 33.0 µM,38%
same,growth inhibition,[2]; at 100.0 µM,78% (active)
same,growth inhibition,[3]; at 1.2 µM,2%
same,growth inhibition,[3]; at 3.7 µM,7%
same,growth inhibition,[3]; at 11.0 µM,5%
same,growth inhibition,[3]; at 33.0 µM,11%
same,growth inhibition,[3]; at 100.0 µM,16%
same,growth inhibition,[4]; at 1.2 µM,6%
same,growth inhibition,[4]; at 3.7 µM,6%
same,growth inhibition,[4]; at 11.0 µM,30%
same,growth inhibition,[4]; at 33.0 µM,77% (active)
same,growth inhibition,[4]; at 100.0 µM,88% (active)
same,growth inhibition,[5]; at 1.2 µM,6%
same,growth inhibition,[5]; at 3.7 µM,0%
same,growth inhibition,[5]; [17],1%
same,growth inhibition,[5]; at 11.0 µM,4%
same,growth inhibition,[5]; at 33.0 µM,49%
same,growth inhibition,[5]; [18],48%
same,growth inhibition,[5]; at 50.0 µM,78% (active)
same,growth inhibition,[5]; at 100.0 µM,76% (active)
same,growth inhibition,[6]; at 1.2 µM,15%
same,growth inhibition,[6]; at 3.7 µM,13%
same,growth inhibition,[6]; [17],-11%
same,growth inhibition,[6]; at 11.0 µM,22%
same,growth inhibition,[6]; at 33.0 µM,57%
same,growth inhibition,[6]; [18],8%
same,growth inhibition,[6]; at 50.0 µM,45.9%
same,growth inhibition,[6]; at 100.0 µM,81% (active)
same,growth inhibition,[7]; at 1.2 µM,10%
same,growth inhibition,[7]; at 3.7 µM,3%
same,growth inhibition,[7]; at 11.0 µM,14%
same,growth inhibition,[7]; at 33.0 µM,49%
same,growth inhibition,[7]; at 100.0 µM,84% (active)
same,growth inhibition,[8]; [17],-8%
same,growth inhibition,[8]; [18],44%
same,growth inhibition,[8]; at 50.0 µM,25.6%
same,growth inhibition,[9]; at 1.2 µM,12%
same,growth inhibition,[9]; at 3.7 µM,4%
same,growth inhibition,[9]; at 11.0 µM,13%
same,growth inhibition,[9]; at 33.0 µM,64%
same,growth inhibition,[9]; at 100.0 µM,76% (active)
same,growth inhibition,[10]; [17],-4%
same,growth inhibition,[10]; [18],15%
same,growth inhibition,[10]; at 50.0 µM,57.9%
same,growth inhibition,[11]; at 1.2 µM,10%
same,growth inhibition,[11]; at 3.7 µM,5%
same,growth inhibition,[11]; [17],-14%
same,growth inhibition,[11]; at 11.0 µM,11%
same,growth inhibition,[11]; at 33.0 µM,54%
same,growth inhibition,[11]; [18],46%
same,growth inhibition,[11]; at 50.0 µM,74.7% (active)
same,growth inhibition,[11]; at 100.0 µM,70% (active)
same,growth inhibition,[12]; at 1.2 µM,2%
same,growth inhibition,[12]; at 3.7 µM,4%
same,growth inhibition,[12]; at 11.0 µM,23%
same,growth inhibition,[12]; at 33.0 µM,76% (active)
same,growth inhibition,[12]; at 100.0 µM,90% (active)
same,growth inhibition,[13]; at 1.2 µM,10%
same,growth inhibition,[13]; at 3.7 µM,8%
same,growth inhibition,[13]; at 11.0 µM,20%
same,growth inhibition,[13]; at 33.0 µM,59%
same,growth inhibition,[13]; at 100.0 µM,81% (active)
same,growth inhibition,[14]; at 1.2 µM,10%
same,growth inhibition,[14]; at 3.7 µM,15%
same,growth inhibition,[14]; at 11.0 µM,28%
same,growth inhibition,[14]; at 33.0 µM,81% (active)
same,growth inhibition,[14]; at 100.0 µM,90% (active)
same,growth inhibition,[15]; [17],-10%
same,growth inhibition,[15]; [18],41%
same,growth inhibition,[15]; at 50.0 µM,69.7%
same,growth inhibition,[16]; at 1.2 µM,14%
same,growth inhibition,[16]; at 3.7 µM,19%
same,growth inhibition,[16]; at 11.0 µM,24%
same,growth inhibition,[16]; at 33.0 µM,49%
same,growth inhibition,[16]; at 100.0 µM,77% (active)
Nc1nc(N)c2nc(CNc3ccc(C(=O)NC(CCC(=O)O)C(=O)O)cc3F)cnc2n1 (stereo unspecified),growth inhibition,[1]; at 1.2 µM,28%
same,growth inhibition,[1]; at 3.7 µM,42%
same,growth inhibition,[1]; at 11.0 µM,62%
same,growth inhibition,[1]; at 33.0 µM,82% (active)
same,growth inhibition,[1]; at 100.0 µM,89% (active)
same,growth inhibition,[2]; at 1.2 µM,13%
same,growth inhibition,[2]; at 3.7 µM,12%
same,growth inhibition,[2]; at 11.0 µM,17%
same,growth inhibition,[2]; at 33.0 µM,50%
same,growth inhibition,[2]; at 100.0 µM,78% (active)
same,growth inhibition,[3]; at 1.2 µM,23%
same,growth inhibition,[3]; at 3.7 µM,13%
same,growth inhibition,[3]; at 11.0 µM,13%
same,growth inhibition,[3]; at 33.0 µM,15%
same,growth inhibition,[3]; at 100.0 µM,39%
same,growth inhibition,[4]; at 1.2 µM,19%
same,growth inhibition,[4]; at 3.7 µM,16%
same,growth inhibition,[4]; at 11.0 µM,15%
same,growth inhibition,[4]; at 33.0 µM,36%
same,growth inhibition,[4]; at 100.0 µM,63%
same,growth inhibition,[5]; at 1.2 µM,7%
same,growth inhibition,[5]; at 3.7 µM,18%
same,growth inhibition,[5]; [17],13%
same,growth inhibition,[5]; at 11.0 µM,30%
same,growth inhibition,[5]; at 33.0 µM,55%
same,growth inhibition,[5]; [18],86% (active)
same,growth inhibition,[5]; at 50.0 µM,43%
same,growth inhibition,[5]; at 100.0 µM,74% (active)
same,growth inhibition,[6]; at 1.2 µM,19%
same,growth inhibition,[6]; at 3.7 µM,26%
same,growth inhibition,[6]; [17],26%
same,growth inhibition,[6]; at 11.0 µM,81% (active)
same,growth inhibition,[6]; at 33.0 µM,93% (active)
same,growth inhibition,[6]; [18],97% (active)
same,growth inhibition,[6]; at 50.0 µM,86.7% (active)
same,growth inhibition,[6]; at 100.0 µM,94% (active)
same,growth inhibition,[7]; at 1.2 µM,0%
same,growth inhibition,[7]; at 3.7 µM,-19%
same,growth inhibition,[7]; at 11.0 µM,0%
same,growth inhibition,[7]; at 33.0 µM,54%
same,growth inhibition,[7]; at 100.0 µM,82% (active)
same,growth inhibition,[8]; [17],-4%
same,growth inhibition,[8]; [18],56%
same,growth inhibition,[8]; at 50.0 µM,39.5%
same,growth inhibition,[9]; at 1.2 µM,-8%
same,growth inhibition,[9]; at 3.7 µM,13%
same,growth inhibition,[9]; at 11.0 µM,18%
same,growth inhibition,[9]; at 33.0 µM,17%
same,growth inhibition,[9]; at 100.0 µM,46%
same,growth inhibition,[10]; [17],14%
same,growth inhibition,[10]; [18],-2%
same,growth inhibition,[10]; at 50.0 µM,-5.05%
same,growth inhibition,[11]; at 1.2 µM,6%
same,growth inhibition,[11]; at 3.7 µM,6%
same,growth inhibition,[11]; [17],2%
same,growth inhibition,[11]; at 11.0 µM,6%
same,growth inhibition,[11]; at 33.0 µM,35%
same,growth inhibition,[11]; [18],82% (active)
same,growth inhibition,[11]; at 50.0 µM,29.2%
same,growth inhibition,[11]; at 100.0 µM,73% (active)
same,growth inhibition,[12]; at 1.2 µM,-19%
same,growth inhibition,[12]; at 3.7 µM,-11%
same,growth inhibition,[12]; at 11.0 µM,-21%
same,growth inhibition,[12]; at 33.0 µM,2%
same,growth inhibition,[12]; at 100.0 µM,48%
same,growth inhibition,[13]; at 1.2 µM,16%
same,growth inhibition,[13]; at 3.7 µM,10%
same,growth inhibition,[13]; at 11.0 µM,8%
same,growth inhibition,[13]; at 33.0 µM,29%
same,growth inhibition,[13]; at 100.0 µM,46%
same,growth inhibition,[14]; at 1.2 µM,24%
same,growth inhibition,[14]; at 3.7 µM,14%
same,growth inhibition,[14]; at 11.0 µM,15%
same,growth inhibition,[14]; at 33.0 µM,41%
same,growth inhibition,[14]; at 100.0 µM,67%
same,growth inhibition,[15]; [17],18%
same,growth inhibition,[15]; [18],67%
same,growth inhibition,[15]; at 50.0 µM,-2.7%
same,growth inhibition,[16]; at 1.2 µM,20%
same,growth inhibition,[16]; at 3.7 µM,19%
same,growth inhibition,[16]; at 11.0 µM,35%
same,growth inhibition,[16]; at 33.0 µM,72% (active)
same,growth inhibition,[16]; at 100.0 µM,80% (active)
